Compounds without any hit were thinned out: in the full panel of roughly 79,000, 15% have a hit. A number with no mark means an inactive call. The source made the active and inactive calls. Cut-off read from the data, not from the text of the source: active = growth inhibition above about 70%; inactive = the rest.
Experiment: NCI Yeast Anticancer Drug Screen. Data for the sgs1 mgt1 strain (AID 161);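 note: 0% = growth of cultures given vehicle only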
Details: S. cerevisiae sgs1 mgt1 strain, at 50.0 µM, active compounds read high
Method in brief: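 Growth of a repair-deficient yeast mutant was monitored after compound treatment and expressed as inhibition relative to vehicle-treated cultures.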

**Q.** For `CCC(CC)C(=O)OCCCC1CCCO1` (stereo not given), which growth inhibition is on record?
**A.** 7.9%

**Q.** For `CCCCCCCCCCCCCC(=O)N(CCCCCCCCC)CC(O)C(O)C(OC1OC(CO)C(O)C(O)C1O)C(O)CO` (stereo not given), which growth inhibition is on record?
**A.** -17.4%

**Q.** With `NC(=O)c1nnsc1N/N=C/c1ccc([N+](=O)[O-])cc1` as the compound, how does the growth inhibition read?
**A.** -25.1%

**Q.** For `C=C1C(=O)O[C@@H]2/C=C(/C)[C@@H](OC(C)=O)C[C@@H](O)/C(C)=C\[C@@H](OC(=O)[C@]3(C)O[C@@H]3C)[C@@H]12`, which growth inhibition is on record?
**A.** 16.2%

**Q.** For `COc1ccc2c(c1)C1(C)CCC(=O)C(C)=C1CC2` (stereo not given), which growth inhibition is on record?
**A.** 22.9%

**Q.** With `O=C(COC(=O)c1cccc([N+](=O)[O-])c1)c1ccc(Br)cc1` as the compound, how does the growth inhibition read?
**A.** 1.55%

**Q.** For `COc1cccc(CN2CCCN(Cc3cccc(OC)c3O)C2c2ccccc2)c1O`, which growth inhibition is on record?
**A.** 1.8%

**Q.** Which growth inhibition does the source give for `CCCN(CCN(CC)CC)C(=O)N(CC)CC` here?
**A.** 3.2%

**Q.** For `O=[N+]([O-])c1ccc(-c2ccccc2CO)cc1`, which growth inhibition is on record?
**A.** -25.6%

**Q.** For `O=c1c2ccccc2nc(-c2ccc(Br)cc2)n1NC1OC(CO)C(O)C(O)C1O` (stereo not given), which growth inhibition is on record?
**A.** 5.2%

**Q.** For `O=C(O)c1cccc(CO)c1O`, which growth inhibition is on record?
**A.** -12.7%

**Q.** With `CN(C)c1ccc(N=C(C#CC#Cc2ccccc2)c2ccccc2)cc1` as the compound, how does the growth inhibition read?
**A.** 7.55%

**Q.** For `CCCCOC(=O)CCCCCCCCC(=O)OCCCC`, which growth inhibition is on record?
**A.** 2.05%

**Q.** With `COc1c(Cl)c(Cl)c2ncc(Cl)cc2c1Cl` as the compound, how does the growth inhibition read?
**A.** -3.5%

**Q.** With `CCOC(=O)COc1ccc(Cl)cc1CCl` as the compound, how does the growth inhibition read?
**A.** -10.4%

**Q.** Which growth inhibition does the source give for `Cc1ccc(NC(=O)Nc2cccc(C(F)(F)F)c2)cc1NC(=O)Nc1cccc(C(F)(F)F)c1` here?
**A.** 31.9%

**Q.** Which growth inhibition does the source give for `Cc1cc(C(=O)CSC(=S)SC(C)(C)C)ccc1Cl` here?
**A.** -5.85%

**Q.** Which growth inhibition does the source give for `c1ccc(C2Nc3ccccc3NC2c2ccccc2)cc1` (stereo not given) here?
**A.** 24.4%

**Q.** With `Cc1ccccc1C(=O)NCc1ccccc1` as the compound, how does the growth inhibition read?
**A.** 0.6%

**Q.** Which growth inhibition does the source give for `O=c1[nH]c(-c2ccncc2)nnc1-c1ccc(Cl)cc1` here?
**A.** -11.5%

**Q.** Which growth inhibition does the source give for `CC(=O)OCCn1c(C)nc2cc(Cl)c(Cl)cc21` here?
**A.** 16.3%

**Q.** Which growth inhibition does the source give for `Cc1cc(C)cc(O)c1` here?
**A.** -42%

**Q.** With `Cc1[nH]c2ccc(-c3ccccc3)cc2c1CC(=O)O` as the compound, how does the growth inhibition read?
**A.** 47.7%

**Q.** For `O=Ic1ccccc1`, which growth inhibition is on record?
**A.** 1.5%

**Q.** Which growth inhibition does the source give for `O=C1CCC2c3ccccc3C(=O)C2C1` (stereo not given) here?
**A.** -1.45%

**Q.** Which growth inhibition does the source give for `O=C(NNC(=O)c1ccccc1F)c1ccc2ccccc2c1` here?
**A.** -8.75%

**Q.** With `COc1ccc2c(O)c(Oc3ccc(Cl)cc3)c(=O)oc2c1` as the compound, how does the growth inhibition read?
**A.** -1.45%

**Q.** Which growth inhibition does the source give for `COC(=O)/C(=N/NC(N)=O)C(C(=O)OC)C(=O)C(=O)Nc1ccc(Cl)cc1` (stereo not given) here?
**A.** -16.9%

**Q.** Which growth inhibition does the source give for `COC(=O)C1(C(=O)OC)C2CCCCC21` (stereo not given) here?
**A.** -6.6%

**Q.** For `CCCC(=O)Nc1ccc2c(ccn2COC)c1`, which growth inhibition is on record?
**A.** -2.05%

**Q.** For `CCCCCCCCCCCc1cc(=O)n(-c2cc(Cl)ccc2Cl)n1C`, which growth inhibition is on record?
**A.** 99.5% (active)

**Q.** With `CC1(C)OCC(Cc2ccc3c(c2)OCO3)CO1` as the compound, how does the growth inhibition read?
**A.** -5.75%

**Q.** With `c1ccc2c(c1)cc1n2CC2CN=NC12` (stereo not given) as the compound, how does the growth inhibition read?
**A.** -27.4%

**Q.** Which growth inhibition does the source give for `Cc1cc(=O)c2cc(N=Cc3ccc(N(C)C)cc3)ccc2o1` here?
**A.** -16.8%

**Q.** For `C1CSCCSCCCSCCSCCCSCCSCCCSCCSC1`, which growth inhibition is on record?
**A.** 45.9%

**Q.** With `CC(=O)C(Cc1cccc([N+](=O)[O-])c1)Cc1cccc([N+](=O)[O-])c1` as the compound, how does the growth inhibition read?
**A.** -6.6%

**Q.** With `COC1=C(O)C(=O)N(C)C(=O)C1` as the compound, how does the growth inhibition read?
**A.** 29.2%

**Q.** For `COC(=O)C1=CC(O)CCC1c1ccc(OC)cc1` (stereo not given), which growth inhibition is on record?
**A.** -13.2%

**Q.** With `CCOC(=O)C1=CC2CCOC2O1` (stereo not given) as the compound, how does the growth inhibition read?
**A.** 5.85%

**Q.** Which growth inhibition does the source give for `CCCCCCC(C)OC(C)=O` (stereo not given) here?
**A.** -2.55%

Experiment: NCI Yeast Anticancer Drug Screen. Data for the cln2 rad14 strain (AID 165);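 note: 0% = growth equal to vehicle treated cultures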
Details: S. cerevisiae cln2 rad14 strain, at 50.0 µM, active compounds read high
Method in brief: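 Yeast strain cln2 rad14, bearing defects in cell cycle control and DNA repair, serves as the test system; values reflect growth inhibition compared with vehicle.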

**Q.** With `CCC(CC)C(=O)OCCCC1CCCO1` (stereo not given) as the compound, how does the growth inhibition read?
**A.** -3.25%

**Q.** For `CCCCCCCCCCCCCC(=O)N(CCCCCCCCC)CC(O)C(O)C(OC1OC(CO)C(O)C(O)C1O)C(O)CO` (stereo not given), which growth inhibition is on record?
**A.** -28.4%

**Q.** Which growth inhibition does the source give for `NC(=O)c1nnsc1N/N=C/c1ccc([N+](=O)[O-])cc1` here?
**A.** -2.05%

**Q.** For `C=C1C(=O)O[C@@H]2/C=C(/C)[C@@H](OC(C)=O)C[C@@H](O)/C(C)=C\[C@@H](OC(=O)[C@]3(C)O[C@@H]3C)[C@@H]12`, which growth inhibition is on record?
**A.** 20.5%

**Q.** For `COc1ccc2c(c1)C1(C)CCC(=O)C(C)=C1CC2` (stereo not given), which growth inhibition is on record?
**A.** 7.75%

**Q.** Which growth inhibition does the source give for `O=C(COC(=O)c1cccc([N+](=O)[O-])c1)c1ccc(Br)cc1` here?
**A.** -16.2%

**Q.** Which growth inhibition does the source give for `COc1cccc(CN2CCCN(Cc3cccc(OC)c3O)C2c2ccccc2)c1O` here?
**A.** -6.45%

**Q.** With `CCCN(CCN(CC)CC)C(=O)N(CC)CC` as the compound, how does the growth inhibition read?
**A.** -19.1%

**Q.** With `O=[N+]([O-])c1ccc(-c2ccccc2CO)cc1` as the compound, how does the growth inhibition read?
**A.** -33.5%

**Q.** For `O=c1c2ccccc2nc(-c2ccc(Br)cc2)n1NC1OC(CO)C(O)C(O)C1O` (stereo not given), which growth inhibition is on record?
**A.** -2.2%

**Q.** For `O=C(O)c1cccc(CO)c1O`, which growth inhibition is on record?
**A.** -17.4%

**Q.** For `CN(C)c1ccc(N=C(C#CC#Cc2ccccc2)c2ccccc2)cc1`, which growth inhibition is on record?
**A.** -42.4%

**Q.** Which growth inhibition does the source give for `CCCCOC(=O)CCCCCCCCC(=O)OCCCC` here?
**A.** -14.1%

**Q.** For `COc1c(Cl)c(Cl)c2ncc(Cl)cc2c1Cl`, which growth inhibition is on record?
**A.** -29.1%

**Q.** For `CCOC(=O)COc1ccc(Cl)cc1CCl`, which growth inhibition is on record?
**A.** -10.9%

**Q.** Which growth inhibition does the source give for `Cc1ccc(NC(=O)Nc2cccc(C(F)(F)F)c2)cc1NC(=O)Nc1cccc(C(F)(F)F)c1` here?
**A.** 23.7%

**Q.** With `Cc1cc(C(=O)CSC(=S)SC(C)(C)C)ccc1Cl` as the compound, how does the growth inhibition read?
**A.** 4.45%

**Q.** For `c1ccc(C2Nc3ccccc3NC2c2ccccc2)cc1` (stereo not given), which growth inhibition is on record?
**A.** 20.9%

**Q.** For `Cc1ccccc1C(=O)NCc1ccccc1`, which growth inhibition is on record?
**A.** -27.5%

**Q.** Which growth inhibition does the source give for `O=c1[nH]c(-c2ccncc2)nnc1-c1ccc(Cl)cc1` here?
**A.** -26.9%

**Q.** Which growth inhibition does the source give for `CC(=O)OCCn1c(C)nc2cc(Cl)c(Cl)cc21` here?
**A.** 31.9%

**Q.** For `Cc1cc(C)cc(O)c1`, which growth inhibition is on record?
**A.** -13.2%

**Q.** With `Cc1[nH]c2ccc(-c3ccccc3)cc2c1CC(=O)O` as the compound, how does the growth inhibition read?
**A.** -5.85%

**Q.** With `O=Ic1ccccc1` as the compound, how does the growth inhibition read?
**A.** 10.9%

**Q.** For `O=C1CCC2c3ccccc3C(=O)C2C1` (stereo not given), which growth inhibition is on record?
**A.** -19.1%

**Q.** With `O=C(NNC(=O)c1ccccc1F)c1ccc2ccccc2c1` as the compound, how does the growth inhibition read?
**A.** -2.5%

**Q.** With `COc1ccc2c(O)c(Oc3ccc(Cl)cc3)c(=O)oc2c1` as the compound, how does the growth inhibition read?
**A.** 2.6%

**Q.** With `COC(=O)/C(=N/NC(N)=O)C(C(=O)OC)C(=O)C(=O)Nc1ccc(Cl)cc1` (stereo not given) as the compound, how does the growth inhibition read?
**A.** 13.8%

**Q.** For `COC(=O)C1(C(=O)OC)C2CCCCC21` (stereo not given), which growth inhibition is on record?
**A.** 12.8%

**Q.** For `CCCC(=O)Nc1ccc2c(ccn2COC)c1`, which growth inhibition is on record?
**A.** 8.7%

**Q.** For `CCCCCCCCCCCc1cc(=O)n(-c2cc(Cl)ccc2Cl)n1C`, which growth inhibition is on record?
**A.** 98.7% (active)

**Q.** Which growth inhibition does the source give for `CC1(C)OCC(Cc2ccc3c(c2)OCO3)CO1` here?
**A.** -32.2%

**Q.** For `c1ccc2c(c1)cc1n2CC2CN=NC12` (stereo not given), which growth inhibition is on record?
**A.** 12.3%

**Q.** With `Cc1cc(=O)c2cc(N=Cc3ccc(N(C)C)cc3)ccc2o1` as the compound, how does the growth inhibition read?
**A.** 17.1%

**Q.** For `C1CSCCSCCCSCCSCCCSCCSCCCSCCSC1`, which growth inhibition is on record?
**A.** 13.4%

**Q.** With `CC(=O)C(Cc1cccc([N+](=O)[O-])c1)Cc1cccc([N+](=O)[O-])c1` as the compound, how does the growth inhibition read?
**A.** -38%

**Q.** For `COC1=C(O)C(=O)N(C)C(=O)C1`, which growth inhibition is on record?
**A.** 0.75%

**Q.** Which growth inhibition does the source give for `COC(=O)C1=CC(O)CCC1c1ccc(OC)cc1` (stereo not given) here?
**A.** -5.8%

**Q.** For `CCOC(=O)C1=CC2CCOC2O1` (stereo not given), which growth inhibition is on record?
**A.** -28.7%

**Q.** Which growth inhibition does the source give for `CCCCCCC(C)OC(C)=O` (stereo not given) here?
**A.** -20%

Source: PubChem BioAssay (NCI)
